# Assay results from ChEMBL document CHEMBL3988442, “University of Dundee, Small-Polar-MMV Screening Library” (2021).
# Several values for one entry are separate records, joined by “and”; a condition that tells them apart may be missing. Equal entries are not always repeated. For part of these data: Results with a measured potency or affinity are listed apart.
# Experiments:
# Parameters in all cases: scale not given: direction of the effect not stated beside the values
# [1] = target: Protein translocase subunit SecA (Escherichia coli (strain K12)) (UniProt P10408); assay: Assay to Identify E. coli SecA ATPase Inhibitors; format: functional; conditions: 30 µM
# Protein translocase subunit SecA (Escherichia coli (strain K12)), sequence (P10408 whole entry): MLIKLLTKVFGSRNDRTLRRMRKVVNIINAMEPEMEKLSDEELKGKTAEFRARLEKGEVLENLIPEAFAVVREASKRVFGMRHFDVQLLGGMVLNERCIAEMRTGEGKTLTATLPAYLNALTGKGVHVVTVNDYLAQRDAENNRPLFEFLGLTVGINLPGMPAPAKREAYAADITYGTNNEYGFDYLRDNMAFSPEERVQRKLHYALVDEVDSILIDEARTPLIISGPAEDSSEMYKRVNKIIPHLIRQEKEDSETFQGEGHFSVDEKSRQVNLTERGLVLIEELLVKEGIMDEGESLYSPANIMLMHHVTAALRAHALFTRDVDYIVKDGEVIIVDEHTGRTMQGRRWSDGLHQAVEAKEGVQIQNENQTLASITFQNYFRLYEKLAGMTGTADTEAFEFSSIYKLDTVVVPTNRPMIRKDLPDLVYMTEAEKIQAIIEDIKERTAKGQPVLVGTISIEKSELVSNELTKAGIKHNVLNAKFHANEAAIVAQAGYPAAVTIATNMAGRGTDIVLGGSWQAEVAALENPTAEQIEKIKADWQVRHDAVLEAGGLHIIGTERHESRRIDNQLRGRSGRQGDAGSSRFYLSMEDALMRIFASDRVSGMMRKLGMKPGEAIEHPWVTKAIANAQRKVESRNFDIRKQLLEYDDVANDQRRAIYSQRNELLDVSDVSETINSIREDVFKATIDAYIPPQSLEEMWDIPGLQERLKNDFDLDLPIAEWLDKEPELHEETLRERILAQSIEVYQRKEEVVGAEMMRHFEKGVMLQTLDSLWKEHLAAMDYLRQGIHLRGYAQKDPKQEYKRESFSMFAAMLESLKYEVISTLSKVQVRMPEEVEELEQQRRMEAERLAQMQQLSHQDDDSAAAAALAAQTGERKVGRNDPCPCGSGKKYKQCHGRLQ
# [2] = target: T1, Ubiquitin-activating enzyme e1, putative (Leishmania donovani (strain BPK282A1)) (UniProt E9BSI1); assay: Leishmania donovani Ubiquitin Activating Enzyme (LdE1); format: functional; conditions: 30 µM
# T1 sequence (whole entry): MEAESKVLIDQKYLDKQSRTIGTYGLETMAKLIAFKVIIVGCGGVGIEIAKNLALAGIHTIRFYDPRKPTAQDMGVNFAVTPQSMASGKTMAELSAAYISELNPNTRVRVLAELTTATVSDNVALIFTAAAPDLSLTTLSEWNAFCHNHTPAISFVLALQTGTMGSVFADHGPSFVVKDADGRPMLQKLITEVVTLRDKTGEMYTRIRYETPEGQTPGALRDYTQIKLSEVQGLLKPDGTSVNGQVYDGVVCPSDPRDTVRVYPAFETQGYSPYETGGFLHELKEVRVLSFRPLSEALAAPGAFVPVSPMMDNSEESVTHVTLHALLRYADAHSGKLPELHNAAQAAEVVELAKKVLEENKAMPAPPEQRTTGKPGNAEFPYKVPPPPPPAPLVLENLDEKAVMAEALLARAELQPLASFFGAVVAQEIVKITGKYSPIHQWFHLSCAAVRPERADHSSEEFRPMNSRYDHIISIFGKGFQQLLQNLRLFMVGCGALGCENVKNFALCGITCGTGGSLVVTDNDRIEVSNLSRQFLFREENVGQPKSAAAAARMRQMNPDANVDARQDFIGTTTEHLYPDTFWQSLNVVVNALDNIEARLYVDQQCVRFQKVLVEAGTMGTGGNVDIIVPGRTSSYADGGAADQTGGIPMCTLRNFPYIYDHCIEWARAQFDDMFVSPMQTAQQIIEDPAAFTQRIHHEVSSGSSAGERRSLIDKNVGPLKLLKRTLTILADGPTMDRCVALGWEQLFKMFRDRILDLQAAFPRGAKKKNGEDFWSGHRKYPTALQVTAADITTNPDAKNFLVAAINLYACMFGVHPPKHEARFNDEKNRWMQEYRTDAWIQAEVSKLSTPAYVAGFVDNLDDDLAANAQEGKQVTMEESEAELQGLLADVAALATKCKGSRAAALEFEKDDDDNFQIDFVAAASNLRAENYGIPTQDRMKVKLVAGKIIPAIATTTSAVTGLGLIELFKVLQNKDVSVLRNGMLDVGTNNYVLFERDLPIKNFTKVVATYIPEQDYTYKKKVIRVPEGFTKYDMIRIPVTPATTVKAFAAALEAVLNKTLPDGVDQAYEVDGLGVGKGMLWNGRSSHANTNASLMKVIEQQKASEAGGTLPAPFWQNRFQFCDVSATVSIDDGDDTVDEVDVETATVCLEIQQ
# [3] = target: AMP-activated protein kinase, AMPK (Homo sapiens) (UniProt P54646+O43741+P54619+Q9UGJ0+Q9Y478+Q13131+Q9UGI9); assay: AMP-dependent Kinase enzyme assay. An in vitro enzyme assay that detects ADP turnover that is directly proportional to AMPK activity. This uses naive AMPK that is activated during the assay with MK-8722; format: functional; conditions: 30 µM
# [4] = target: Sialic acid-binding Ig-like lectin 9 (Homo sapiens) (UniProt Q9Y336); assay: Hs-Siglec9 ALPHAscreen SOP 20170721; conditions: 10 µM
# Sialic acid-binding Ig-like lectin 9 (Homo sapiens), sequence (Q9Y336 whole entry): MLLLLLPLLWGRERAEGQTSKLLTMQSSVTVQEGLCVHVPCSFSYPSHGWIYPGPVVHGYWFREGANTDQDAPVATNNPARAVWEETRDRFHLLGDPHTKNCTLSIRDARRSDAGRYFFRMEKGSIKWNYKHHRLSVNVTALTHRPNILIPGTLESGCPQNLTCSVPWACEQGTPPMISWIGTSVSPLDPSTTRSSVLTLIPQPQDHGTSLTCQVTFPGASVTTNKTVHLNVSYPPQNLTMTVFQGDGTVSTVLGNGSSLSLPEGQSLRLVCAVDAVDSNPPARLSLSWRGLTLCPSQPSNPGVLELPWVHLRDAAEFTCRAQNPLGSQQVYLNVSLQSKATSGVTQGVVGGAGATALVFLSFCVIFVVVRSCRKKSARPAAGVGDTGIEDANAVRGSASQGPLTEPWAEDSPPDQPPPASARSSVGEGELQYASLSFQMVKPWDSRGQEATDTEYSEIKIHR
# Trypanosoma cruzi = assay: Trypanosoma cruzi phosphomannomutase and mannose-1-phosphate guanylyltransferase assay; format: functional; conditions: 10 µM
# [5] = target: T2, Arginase-2, mitochondrial (Homo sapiens) (UniProt P78540); assay: in vitro enzyme assay to detect the production of urea directly proportional to the activity of Arginase II; format: functional; conditions: 33.3 µM; further: in the data most compounds retested in dose-response had high values
# T2 sequence (whole entry): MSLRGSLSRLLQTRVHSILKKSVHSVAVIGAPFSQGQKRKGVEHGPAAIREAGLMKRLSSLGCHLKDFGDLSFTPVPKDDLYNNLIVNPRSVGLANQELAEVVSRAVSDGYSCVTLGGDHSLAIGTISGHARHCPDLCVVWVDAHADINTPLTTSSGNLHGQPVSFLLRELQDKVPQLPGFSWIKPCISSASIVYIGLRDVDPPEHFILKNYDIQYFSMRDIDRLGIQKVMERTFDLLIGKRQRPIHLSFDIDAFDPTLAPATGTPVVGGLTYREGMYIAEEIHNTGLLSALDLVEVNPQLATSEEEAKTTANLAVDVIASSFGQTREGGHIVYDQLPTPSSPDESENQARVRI
# [6] = target: T3, Proteasome subunit beta (Trypanosoma cruzi) (UniProt O96673); assay: Trypanosoma cruzi proteasome chymotrypsin-like activity (TcProtChymo) assay.; further: in the data most compounds retested in dose-response had high values; format: functional; conditions: 9.37 µM
# T3 sequence (whole entry): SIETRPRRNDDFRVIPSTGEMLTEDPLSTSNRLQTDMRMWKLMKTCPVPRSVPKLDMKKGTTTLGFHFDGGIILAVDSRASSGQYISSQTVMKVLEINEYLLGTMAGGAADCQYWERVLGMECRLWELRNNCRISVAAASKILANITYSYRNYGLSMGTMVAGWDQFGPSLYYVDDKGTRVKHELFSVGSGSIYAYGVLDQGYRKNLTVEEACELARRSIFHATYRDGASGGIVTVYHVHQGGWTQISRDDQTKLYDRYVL
# N/A = assay: Trypanosoma cruzi proteasome luciferase counter-screen; format: functional; conditions: 9.37 µM
# Homo sapiens = species on record: Homo sapiens; assay: To identify inhibition of the IFN signalling (Jak-Stat) pathway via expression of an eGFP reporter gene under the control of an IFN-stimulated response element (ISRE) containing MxA promoter.; format: functional; conditions: 30 µM
# [7] = target: T4, Tyrosyl-tRNA synthetase, putative (Trypanosoma cruzi (strain CL Brener)) (UniProt Q4DSP6); assay: Trypanosoma cruzi tyrosyl tRNA synthetase (TcYRS) _High Tyrosine SOP; format: functional; conditions: 30 µM; further: in the data most compounds retested in dose-response had high values
# T4 sequence (whole entry): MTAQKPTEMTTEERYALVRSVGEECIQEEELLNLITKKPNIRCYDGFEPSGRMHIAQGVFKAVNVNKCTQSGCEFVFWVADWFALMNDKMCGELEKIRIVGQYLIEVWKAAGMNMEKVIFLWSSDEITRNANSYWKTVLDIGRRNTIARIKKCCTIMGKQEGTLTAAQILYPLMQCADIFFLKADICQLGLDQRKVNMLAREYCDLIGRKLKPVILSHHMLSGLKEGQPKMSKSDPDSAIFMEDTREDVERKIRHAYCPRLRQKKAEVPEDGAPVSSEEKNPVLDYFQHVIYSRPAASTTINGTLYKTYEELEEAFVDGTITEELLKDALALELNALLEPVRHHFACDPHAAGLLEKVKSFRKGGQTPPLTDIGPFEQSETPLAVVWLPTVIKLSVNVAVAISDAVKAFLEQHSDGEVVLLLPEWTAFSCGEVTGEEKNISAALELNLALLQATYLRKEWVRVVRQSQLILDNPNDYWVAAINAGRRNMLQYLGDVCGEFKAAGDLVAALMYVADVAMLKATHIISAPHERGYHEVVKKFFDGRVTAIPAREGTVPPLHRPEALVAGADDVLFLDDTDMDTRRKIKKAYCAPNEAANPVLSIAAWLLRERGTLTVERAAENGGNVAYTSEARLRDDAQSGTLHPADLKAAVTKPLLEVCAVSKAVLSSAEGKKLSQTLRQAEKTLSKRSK
# [8] = target: T4, Tyrosyl-tRNA synthetase, putative (Trypanosoma cruzi (strain CL Brener)); assay: Trypanosoma cruzi tyrosyl tRNA synthetase (TcYRS) SOP; format: functional; conditions: 30 µM
# [9] = target: Chromo domain-containing protein 1 (Saccharomyces cerevisiae (strain ATCC 204508 / S288c) (Baker's yeast)) (UniProt P32657); assay: ScCHD-1 Enzyme Inhibition Assay; format: functional; conditions: 30 µM; further: in the data most compounds retested in dose-response had high values
# Chromo domain-containing protein 1 (Saccharomyces cerevisiae (strain ATCC 204508 / S288c) (Baker's yeast)), sequence (P32657 whole entry, the tested form may be a part): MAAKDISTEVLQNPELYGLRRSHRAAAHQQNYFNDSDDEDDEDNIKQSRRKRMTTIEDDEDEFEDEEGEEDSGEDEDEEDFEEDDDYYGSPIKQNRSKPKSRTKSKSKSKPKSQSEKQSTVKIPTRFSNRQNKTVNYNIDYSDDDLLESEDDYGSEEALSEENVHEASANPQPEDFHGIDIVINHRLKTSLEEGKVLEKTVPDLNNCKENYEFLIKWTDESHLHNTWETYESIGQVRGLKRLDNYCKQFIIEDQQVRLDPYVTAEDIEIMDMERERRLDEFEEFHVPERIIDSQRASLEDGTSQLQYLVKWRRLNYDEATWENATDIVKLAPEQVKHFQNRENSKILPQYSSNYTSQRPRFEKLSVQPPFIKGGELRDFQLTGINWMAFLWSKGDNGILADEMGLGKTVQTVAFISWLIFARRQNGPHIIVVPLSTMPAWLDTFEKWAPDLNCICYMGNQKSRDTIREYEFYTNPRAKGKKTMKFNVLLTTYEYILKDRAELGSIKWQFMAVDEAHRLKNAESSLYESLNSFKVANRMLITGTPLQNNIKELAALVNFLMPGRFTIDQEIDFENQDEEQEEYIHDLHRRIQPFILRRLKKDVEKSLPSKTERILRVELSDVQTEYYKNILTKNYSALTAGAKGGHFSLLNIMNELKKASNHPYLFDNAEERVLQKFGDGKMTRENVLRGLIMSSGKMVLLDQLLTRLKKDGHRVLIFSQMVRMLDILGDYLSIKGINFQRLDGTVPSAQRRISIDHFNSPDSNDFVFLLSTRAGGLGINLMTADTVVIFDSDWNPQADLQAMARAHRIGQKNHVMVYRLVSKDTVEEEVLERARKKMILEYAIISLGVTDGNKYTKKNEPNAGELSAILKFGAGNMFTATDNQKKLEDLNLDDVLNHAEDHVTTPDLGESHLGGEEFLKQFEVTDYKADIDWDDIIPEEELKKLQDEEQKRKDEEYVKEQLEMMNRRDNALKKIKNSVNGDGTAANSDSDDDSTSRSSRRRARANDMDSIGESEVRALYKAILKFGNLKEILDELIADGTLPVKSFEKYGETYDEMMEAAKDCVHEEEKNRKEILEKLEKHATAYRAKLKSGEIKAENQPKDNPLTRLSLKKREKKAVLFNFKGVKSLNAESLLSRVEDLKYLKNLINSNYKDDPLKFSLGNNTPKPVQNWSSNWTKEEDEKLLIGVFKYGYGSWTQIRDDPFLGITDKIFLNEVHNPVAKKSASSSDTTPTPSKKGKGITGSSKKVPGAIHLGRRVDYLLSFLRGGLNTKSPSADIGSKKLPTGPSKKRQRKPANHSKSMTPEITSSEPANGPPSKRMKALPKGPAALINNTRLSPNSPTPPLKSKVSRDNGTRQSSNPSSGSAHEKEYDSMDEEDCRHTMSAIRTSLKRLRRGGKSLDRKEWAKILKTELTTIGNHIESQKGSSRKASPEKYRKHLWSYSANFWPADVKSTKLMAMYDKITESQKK
SMILES,Percent Effect [1],Percent Effect [2],Percent Effect [3],Percent Effect [4],Percent Effect (Trypanosoma cruzi),Percent Effect [5],Percent Effect [6],Percent Effect (N/A),Percent Effect (Homo sapiens),Percent Effect [7],Percent Effect [8],Percent Effect [9]
O=C(Nc1ccccn1)C1CC(=O)N(Cc2ccccn2)C1 (stereo not given),-2.05%,15.8%,1.82%,8.62%,-4.97%,2.37%,26.3% and 37.5% and 33.2%,28% and 30%,-8.07%,3.19%,7.79%,-4%
CC(Cn1cccn1)NCc1csc(-c2ccccc2F)n1 (stereo not given),-1.44%,-5.41%,-14.2%,7.22%,3.87%,-4.41%,90.3% and 88.1% and 85%,59.5% and 61%,13.2%,1.48%,11.1%,-4.62%
Cc1ccc(C)c(C(NC(=O)C2CC2)c2cccnc2)c1 (stereo not given),0.279%,18.2%,-0.34%,-7.55%,4.24%,-1.94%,32.4% and 20.1% and 20.4%,21.2% and 15.5%,6.26%,4.23%,8.97%,-10.3%
Cc1cnn(C2CN(CC(=O)NCc3ccccn3)C2)c1,0.391%,26.3%,-12.2%,-9.97%,7.56%,-4.32%,63.5% and 62% and 58.8%,11.6% and 13.6%,-8.2%,17.2%,25.9%,-5.97%
CCc1nc(COc2ccc(OCc3cnn(C)c3)cc2)no1,-3.52%,13.5%,-5.93%,21.3%,3.86%,4.29%,50.7% (2×) and 48.5%,32% and 28.2%,23.4%,3.7%,19.5%,-9.15%
CSC(C)C(=O)NCCCc1cc(N)n(-c2ccccc2)n1 (stereo not given),-3.19%,-5.48%,16.9%,-3.4%,-2.15%,-12.3%,74.4% and 84.2% and 83.7%,46.1% and 47.4%,14.8%,-1.07%,0%,-2.72%
Cc1ccc(CN(C)C(=O)CN2CC(n3cccn3)C2)o1,-6.67%,2.63%,17.5%,-1.07%,-1.46%,-4.73%,23.1% and 34.2% and 27.3%,20.4% and 19.7%,22.7%,-2.13%,-2.6%,-1.83%
O=C(CC1CN(Cc2ccccc2)CCO1)Nc1ccccc1F (stereo not given),-4.53%,21.6%,-4.08%,3.88%,2.15%,4.17%,64.1% and 65% and 65.1%,32.6% and 32.9%,4.52%,8.91%,15.8%,-1.97%
CCc1nc(CN2CCCN(C(=O)CCc3ccco3)CC2)cs1,-4.67%,8.86%,-0.445%,-5.08%,5.64%,-4.95%,56.6% and 53% and 44.8%,0.501% and 5.84%,3.92%,7.29%,15.2%,-32.7%
O=C(O)c1ccc(F)c(S(=O)(=O)Nc2ccc(-n3cccn3)c(Cl)c2)c1,-5.92%,-2.67%,-7.61%,-0.566%,-2.63%,0%,16.3% and 16.5% and 41.1%,15.6% and 20.6%,-13.3%,-1.64%,1.24%,-4.16%
Cc1cc(C(C)C(=O)N2CCCN(Cc3cscn3)CC2)c(C)o1 (stereo not given),-0.889%,21.1%,-6.33%,21.4%,1.5%,-4.98%,31.9% and 34.8% and 34.4%,4.24% and 9.24%,23.1%,3.43%,17.1%,-9.64%
Cc1ccc(N(C)C2CCN(C(=O)CCc3ccco3)CC2)nn1,-4.56%,5.41%,12.7%,1.05%,5.66%,0.554%,48.4% and 44.9% and 50.1%,12.6% and 9.51%,8.17%,22.8%,23.2%,3.63%
COc1cccc(C(=O)NCC(O)c2cccs2)c1 (stereo not given),-3.69%,11%,7.67%,3.99%,6.46%,0%,34.1% and 33.9% and 40.3%,6.45% and 13%,-9.23%,7.53%,17.5%,-3.59%
Cc1ccc(S(=O)(=O)Nc2ccc(-n3cccc3C(=O)O)c(C)c2)s1,-4.28%,5.26%,12.2%,2.35%,-5.55%,9.47%,29.7% and 25.9% and 32.3%,14.7% and 12.8%,-7.51%,-9.57%,-15.6%,4.9%
Cn1cccc1C(=O)N1CCC2(CC1)CN(c1cncnc1)C(=O)CO2,-7.32%,-189%,-15.1%,-0.563%,-6.69%,-1.17%,51% and 53.6% and 55.8%,4.36% and 0.727%,18.6%,-69.2%,-150%,-4.5%
Cc1ccc(-c2cc(C(=O)NC(C)C(=O)N3CCCCC3)on2)cc1 (stereo not given),-6.75%,13.2%,6.88%,1.96%,4.19%,5.92%,34.9% and 32.7% and 30.8%,29.4%,10.4%,2.13%,10.4%,-6.32%
O=C(Nc1ccc(F)c(Br)c1)N1CCCC1,-2.64%,-2.7%,4.93%,-0.317%,-4.49%,2.92%,53.1% and 53% and 53.3%,8.61% and 7.62%,18.2%,-34.6%,3.66%,-3.18%
CC(C)c1cc2c(O)nc(CSCC(=O)O)nc2s1,-4.64%,6.67%,7.73%,3.74%,3.93%,-2.99%,70.5% and 64.5% and 63.5%,32% and 29.1%,1.31%,4.23%,10.3%,-9.79%
CCOc1ncccc1NC(=O)c1cc2c(s1)CCC2,1.48%,9.72%,8.31%,7.26%,2.82%,-6.18%,22.1% and 36.7% and 23%,13.8% and 15.3%,9.51%,4.21%,10.3%,63.8%
Cc1nc(CN2C[C@@H]3CN(C(=O)c4cccn4C)C[C@@H]3C2=O)cs1,1.08%,13.5%,1.31%,-6.65%,-4.2%,-0.955%,13.3% and 13.5% and 30.8%,6.13% and 6.46%,11.3%,3.24%,15.4%,-1.02%
